# Compounds with a hit are over-represented: about 2.9% of the library has one in this group of screens.
# ADAM17 inh = ADAM17 inhibitors, primary screen, biochemical, QFRET; Disintegrin and metalloproteinase domain-containing protein 17 (Homo sapiens), P78536; recombinant ADAM17, EDANS/DABCYL FRET peptide cleavage; inhibition, % at 6.95 µM; 370,000 tested, 0.83% active; AID 720648, 2013;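 active = inhibition above the mean of compounds lying between control limits plus 3 SD, set per campaign, cut at about 8.5% in these data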;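 note: 0% = DMSO-only wells as the low control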
# KLK7 zymogen act = proKLK7 zymogen activators, primary screen, biochemical, fluorescence intensity; AID 652039, 2013; 370,000 tested, 0.9% active; activation, % at 7 µM; purified proKLK7, EDANS-DABCYL substrate fluorescence; 100% is mature enzyme control, 0% vehicle;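 active = activation above the mean of all tested compounds plus 3 SD, computed per campaign excluding outliers beyond control limits, cut at about 13% in these data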
# PLCb3 inh = human PLC-beta3 inhibitors, primary screen, biochemical, fluorescence; Purified PLC-beta3, fluorogenic substrate; 1-phosphatidylinositol 4,5-bisphosphate phosphodiesterase beta-3 (Homo sapiens), Q01970; inhibition, % at 12.2 µM; AID 720704, 2013; 370,000 tested, 0.18% active; in the data active = inhibition above about 11%;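 note: 0% = median of compound wells on plate and 100% = full blocker control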
# PLCg1 inh = PLC-gamma1 enzyme inhibitors, primary screen, biochemical, fluorescence, purified enzyme. 1-phosphatidylinositol 4,5-bisphosphate phosphodiesterase gamma-1 (Homo sapiens), P19174. fluorogenic substrate. inhibition, % at 12.2 µM. 370,000 tested, 0.84% active
# ADAM10 inh = human ADAM10 inhibitors, primary screen, biochemical, QFRET, HTS. inhibition, % at 7 µM. 370,000 tested, 0.62% active. Disintegrin and metalloproteinase domain-containing protein 10 (Homo sapiens), O14672. recombinant ADAM10, EDANS/DABCYL FRET peptide cleavage, 3 h. AID 720582, 2013;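 active = inhibition above a per-campaign cutoff equal to the mean of compounds falling between control-based bounds plus 3 SD, cut at about 20% in these data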;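 note: 0% = DMSO wells while the 100% control is not disclosed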
# Target sequence (O14672 214-748 limits assumed): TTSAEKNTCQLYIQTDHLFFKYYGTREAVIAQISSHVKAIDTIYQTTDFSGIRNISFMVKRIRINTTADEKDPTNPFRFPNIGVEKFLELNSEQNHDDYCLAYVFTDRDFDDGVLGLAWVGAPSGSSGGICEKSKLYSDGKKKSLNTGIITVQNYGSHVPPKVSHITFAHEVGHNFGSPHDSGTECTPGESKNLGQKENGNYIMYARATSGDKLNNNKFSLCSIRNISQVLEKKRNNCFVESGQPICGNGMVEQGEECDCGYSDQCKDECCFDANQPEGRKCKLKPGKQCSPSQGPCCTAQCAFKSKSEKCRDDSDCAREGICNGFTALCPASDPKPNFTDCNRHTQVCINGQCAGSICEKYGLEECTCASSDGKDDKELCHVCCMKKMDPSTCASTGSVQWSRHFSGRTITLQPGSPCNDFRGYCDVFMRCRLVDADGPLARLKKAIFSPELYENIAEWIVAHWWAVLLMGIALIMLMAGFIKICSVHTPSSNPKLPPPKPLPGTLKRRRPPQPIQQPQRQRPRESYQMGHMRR
# PLCgamma1 ctr = PLC-gamma1 enzyme inhibitors, counter-screen for PLC-beta3 inhibitor project, biochemical, fluorescence; shares compounds with PLCg1 inh; purified PLC-gamma1, fluorogenic substrate; inhibition, % at 12.3 µM; 3,300 tested, 3.1% active
# PLCbeta3 conf = PLC-beta3 inhibitor confirmation, biochemical, fluorescence, purified enzyme | inhibition, % at 12.3 µM | shares compounds with PLCg1 inh | fluorogenic substrate fluorescence | 3,300 tested, 1% active; in the data active = inhibition above about 11%
# Numbers without * were called inactive; · = not tested or not shown. Cut-off read from the data, not from the text of the source, unless noted: active = inhibition above about 9.5%; inactive = the rest.
SMILES,ADAM17 inh,KLK7 zymogen act,PLCb3 inh,PLCg1 inh,ADAM10 inh,PLCgamma1 ctr,PLCbeta3 conf
CCn1c2c(c(C)cc1=O)C(=O)CC(C)(C)C2,-1,0,-1,0,-2,·,·
Cc1cccc(C)c1NC(=O)[C@@H]1CC(=O)O[C@@H]1c1ccccc1,0,1,1,-1,-4,·,·
CC(C)N(CCO)C(=O)CCc1nnc(Cc2cccc(C(F)(F)F)c2)o1,-1,0,-2,9.7*,-2,-1,1
Cc1ccccc1-c1noc(CCC(=O)NCCc2ccccc2)n1,8,0,1,10*,-1,-4,-2
O=C(CN1C(=O)C2(OCCCO2)c2ccccc21)NCc1ccc2ccccc2c1,1,1,2,-3,2,·,·
CCCc1nc2c(=O)n(C)c(=O)nc-2n(C)n1,-6,0,-6,55*,0,43*,3
Cc1cccc(NC(=O)c2nc[nH]c2C(=O)N[C@@H](Cc2ccccc2)C(=O)OC(C)(C)C)c1,-4,-5,1,2,1,·,·
Cc1ccc(OCC(O)Cn2c(=N)n(Cc3ccccc3)c3ccccc32)cc1 (stereo not given),0,0,2,2,0,·,·
COc1cccc(C(=O)COc2ccc3ccc(=O)oc3c2)c1,-15,1,-10,-13,-42,·,·
C=CCSC1=N/C(=C\c2cc(OCC)c(OC(C)=O)c([N+](=O)[O-])c2)C(=O)S1,5,0,5,12*,13,2,-1
CCOC(=O)c1sc(N)c(C#N)c1CSc1nc2ccc(OCC)cc2[nH]1,4,0,7,13*,18,-4,1
Cc1ccc(N2CC(C(=O)Nc3ccc(S(=O)(=O)N4CCCC4)cc3)CC2=O)cc1 (stereo not given),3,1,2,15*,11,-1,0
Cc1ccc(CN2CCCCC(NC(=O)c3cccc([N+](=O)[O-])c3)C2=O)cc1 (stereo not given),-2,0,-4,-3,-2,·,·
O=C1CCC(=O)N1c1ccc(CSc2nc3ccccc3[nH]2)cc1,2,0,3,11*,5,-9,-3
CCOC(=O)n1c(=O)n(Cc2ccc(Cl)cc2Cl)c2ccccc21,6,0,4,10*,13,-1,-3
COCCN1Cc2cc(C(=O)OC)c3c(c2C1=O)c1cc(OC)ccc1n3C(=O)c1ccccc1,-10,2,-60,-39,-21,·,·
O=[N+]([O-])c1cccc(/C=N/n2cnnc2)c1,1,0,-6,1,-6,·,·
O=C(NCc1ccccc1F)C1CCCN1C(=O)NCc1ccccc1 (stereo not given),6,-1,13*,4,3,4,-1
Cc1ccc(C=Nc2ccccc2C(=O)Nc2ccccc2)cc1,-145,-21,-487,-427,-484,·,·
COC(=O)c1ccccc1NC(=O)Cn1cnc2c1c(=O)n(C)c(=O)n2C,0,-6,-1,10*,2,-9,-4
NC(=O)CCn1nc(-c2ccc(Cl)cc2)c2ccccc2c1=O,-1,0,2,12*,2,-7,-7
CCCCN(C)S(=O)(=O)c1ccc2[nH]c(=O)oc2c1,2,0,2,1,1,·,·
Cc1ccc(C)c(NS(=O)(=O)c2ccc(NC(=O)CSc3ccc(Cl)cc3)cc2)c1,-3,1,-2,-3,6,·,·
CCOC(=O)c1ccc(NC(=O)Cn2nc(C)c3ccccc3c2=O)cc1,1,0,-13,4,6,·,·
O=C(Nc1cccc(Cl)c1)Nc1cc(S(=O)(=O)N2CCOCC2)ccc1N1CCCC1,1,0,0,11*,2,-11,-6
SMILES,ADAM17 inh,KLK7 zymogen act,PLCb3 inh,PLCg1 inh,ADAM10 inh,PLCgamma1 ctr,PLCbeta3 conf
COc1ccc(CCN(C)C(=O)CCNC(=O)c2ccc(Br)cc2)cc1OC,-2,0,3,11*,5,-3,1
CC(=O)Nc1ccc(NC(=O)C2Cc3c(-c4cccc(C(C)=O)c4)ccnc3O2)cc1 (stereo not given),-1,0,3,3,-11,·,·
COCCCNC(=O)C(Cc1ccccc1)NS(=O)(=O)c1ccc2c(c1)c(=O)n(C)c(=O)n2C (stereo not given),-2,0,3,1,-3,·,·
O=C(CN1C(=O)NC2(CCCC2)C1=O)N1CCN(S(=O)(=O)c2cc(Cl)ccc2Cl)CC1,-6,0,-15,10*,3,-4,-5
CCOC(=O)C1=C(C)N(CCCC(=O)O)C(=O)NC1c1ccccc1OS(=O)(=O)c1ccc([N+](=O)[O-])cc1 (stereo not given),4,0,8,12*,14,7,0
Nc1cc(OC(=O)c2cccs2)nn1S(=O)(=O)c1ccccc1,-2,0,0,0,4,·,·
COc1cc(OC)c(NC(=O)CN(C)S(=O)(=O)c2ccc3[nH]c(=O)oc3c2)cc1Cl,5,-1,-7,-2,-1,·,·
O=C(O)Cn1ccnc1[N+](=O)[O-],8,0,6,10*,-3,5,0
CC(C)N(C(=O)[C@H]1C[C@H](CC(=O)NCC23CC4CC(CC(C4)C2)C3)C(=O)N2CCc3c([nH]c4cc(-c5ccco5)ccc34)[C@]12C)C(C)C,-19,0,-137,-110,-75,·,·
CCCCc1c(-c2ccccc2OC)ncn1Cc1ccc(Cl)cc1Cl,8,1,-4,0,8,·,·
CC1Cc2ccccc2N1C(=O)c1ccc(F)c(S(=O)(=O)N2CCOCC2)c1 (stereo not given),-1,0,1,-1,-4,·,·
O=C(CC(CC(=O)c1ccccc1)c1ccccc1)c1ccccc1,2,0,-2,-1,2,·,·
COc1ccc(-n2c(=S)[nH]c3cc(C(=O)N(C)Cc4ccccc4)ccc3c2=O)cc1,7,0,1,12*,18,1,2
CCOP(=O)(OCC)C(NC(=O)Nc1ccc(C)c(Cl)c1)c1ccccc1 (stereo not given),9,0,3,7,7,·,·
COc1ccc(-c2nnc(SCC(=O)N/N=C/c3ccccc3C(=O)O)n2-c2ccccc2)cc1,5,0,3,14*,12,-1,-2
COc1ccc(C2=C(CC(=O)O)C(=O)CC2)cc1,-13,0,-23,-19,-62,·,·
N/C(=N\OC(=O)CCCc1ccccc1)c1cccnc1,6,1,12*,7,11,-8,-4

# Screening results deposited in PubChem BioAssay by The Scripps Research Institute Molecular Screening Center.
